PubChem BioAssay (NCATS)
Several values for one entry are separate records, joined by “and”; a condition that tells them apart may be missing. Equal entries are not always repeated. Results filed as inconclusive are left out. Activity calls are given as the source filed them. Calls come from the whole dose curve; as a rule, active = well fitted cell-killing curve with a large enough effect; inconclusive = small, poorly fitted or top-dose-only effect; inactive = flat fitted curve, though single readings scatter.
Potency is the fitted concentration of half-maximal effect.

Assay: Cell Viability - LYMP2-010 (AID 981);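 note: cells exposed to compound for 24 hours at 37 °C; nearly all actives have a fitted effect of over 55% in size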
Conditions: LYMP2-010 lymphoblastoid cell viability, qHTS; series mostly up to 92.2 µM
Outline: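 Human lymphoblastoid LYMP2-010 cells (2500/well) treated 24 h at 37 C in complete medium; viability read as intracellular ATP by CellTiter-Glo luminescence. AC50 from Hill fits of concentration-response data; tetraoctylammonium bromide positive control.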
For CCCCCCCCCCCC[N+](C)(C)CCOc1ccccc1, the Potency was 39.8 µM (active).
In the case of CC[n+]1c(-c2ccccc2)c2cc(N)ccc2c2ccc(N)cc21, the Potency is reported as 12.6 µM (active).
In the case of COC(=O)C1=C(C)NC(C)=C(C(=O)OC)C1c1ccccc1[N+](=O)[O-], the Potency is reported as 39.8 µM (active).
In the case of Oc1ccc(Cl)cc1Sc1cc(Cl)ccc1O, the Potency is reported as 39.8 µM (active).
For CNC(=O)Oc1cccc2ccccc12, the Potency was “inactive”.
In the case of CN(C)C(=S)SSC(=S)N(C)C, the Potency is reported as 0.251 µM (active).
In the case of C[C@@H]1C[C@@H]([C@H](O)CC2CC(=O)NC(=O)C2)C(=O)[C@@H](C)C1, the Potency is reported as 1 µM (active).
With COP(=O)(OC)OC=C(Cl)Cl the Potency was “inactive”.
In the case of O=C(CCl)c1ccc(Cl)cc1Cl, the Potency is reported as 2.51 µM (active).
For Oc1c(Br)cc(Br)cc1Br, the Potency was “inactive”.

Assay: Cell Viability - LYMP2-012 (AID 982);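 note: cellular ATP by luciferase luminescence where a drop means cytotoxicity; cells exposed to compound for one day before reading; nearly all actives have a fitted effect of over 55% in size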
Conditions: LYMP2-012 lymphoblastoid cell viability qHTS; series mostly up to 92.2 µM
With CCCCCCCCCCCC[N+](C)(C)CCOc1ccccc1 the Potency was 39.8 µM (active).
With CC[n+]1c(-c2ccccc2)c2cc(N)ccc2c2ccc(N)cc21 the Potency was 7.94 µM (active).
For Oc1ccc(Cl)cc1Sc1cc(Cl)ccc1O, the Potency was 31.6 µM (active).
In the case of CNC(=O)Oc1cccc2ccccc12, the Potency is reported as “inactive”.
In the case of CN(C)C(=S)SSC(=S)N(C)C, the Potency is reported as 0.199 µM (active).
With C[C@@H]1C[C@@H]([C@H](O)CC2CC(=O)NC(=O)C2)C(=O)[C@@H](C)C1 the Potency was 631 nM (active) and 794 nM (active).
For COP(=O)(OC)OC=C(Cl)Cl, the Potency was “inactive”.
With O=C(CCl)c1ccc(Cl)cc1Cl the Potency was 3.16 µM (active).
In the case of Oc1c(Br)cc(Br)cc1Br, the Potency is reported as “inactive”.

Assay: Cell Viability - LYMP2-014 (AID 983);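 note: cells exposed to compound for 24 h at 37 °C; nearly all actives have a fitted effect of over 50% in size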
Conditions: LYMP2-014 lymphoblastoid cells, viability qHTS; series mostly up to 92.2 µM
Outline: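 LYMP2-014 human lymphoblastoid cells, 2500/well, treated 24 h at 37 C in complete medium; viability by CellTiter-Glo ATP luminescence after 30 min at room temperature. AC50 from Hill fits of qHTS concentration-response; tetraoctylammonium bromide positive control.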
In the case of CCCCCCCCCCCC[N+](C)(C)CCOc1ccccc1, the Potency is reported as 39.8 µM (active).
For CC[n+]1c(-c2ccccc2)c2cc(N)ccc2c2ccc(N)cc21, the Potency was 10 µM (active).
In the case of CNC(=O)Oc1cccc2ccccc12, the Potency is reported as “inactive”.
In the case of CN(C)C(=S)SSC(=S)N(C)C, the Potency is reported as 0.199 µM (active).
In the case of COP(=O)(OC)OC=C(Cl)Cl, the Potency is reported as “inactive”.
For O=C(CCl)c1ccc(Cl)cc1Cl, the Potency was 5.01 µM (active).
In the case of Oc1c(Br)cc(Br)cc1Br, the Potency is reported as “inactive”.

Assay: Cell Viability - LYMP2-016 (AID 984);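 note: cells exposed to compound for 24 hours at 37 °C; nearly all actives have a fitted effect of over 55% in size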
Conditions: LYMP2-016 lymphoblastoid cell viability, qHTS; series mostly up to 92.2 µM
Outline: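 Human lymphoblastoid cells (LYMP2-016), 2500/well in complete medium, preincubated 5 hr at 37 C, then compound-treated 24 hr at 37 C. Intracellular ATP read by CellTiter-Glo luminescence after 30 min at room temperature; AC50 from Hill-equation concentration-response fits.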
For CCCCCCCCCCCC[N+](C)(C)CCOc1ccccc1, the Potency was 31.6 µM (active).
With CC[n+]1c(-c2ccccc2)c2cc(N)ccc2c2ccc(N)cc21 the Potency was 15.8 µM (active).
For CNC(=O)Oc1cccc2ccccc12, the Potency was “inactive”.
For CN(C)C(=S)SSC(=S)N(C)C, the Potency was 0.316 µM (active).
For COP(=O)(OC)OC=C(Cl)Cl, the Potency was “inactive”.
With O=C(CCl)c1ccc(Cl)cc1Cl the Potency was 5.01 µM (active).
For Oc1c(Br)cc(Br)cc1Br, the Potency was “inactive”.
